From PubChem BioAssay AID1159580 (chemical genetic matrix, 2015)
Where “and” joins values, the source holds several entries; their conditions need not be identical. Equal entries are not always repeated. About 2,000 (36%) of roughly 5,500 compounds were called active. Inconclusive results (about 18%) are left out. Cut-off read from the data, not from the text of the source: active = normalized growth mostly below about 0.91 (no sharp cut-off); inconclusive = no clear call, values can overlap the other calls; inactive = mostly above about 0.92. The list shows a part of the results.

Experiment: chemical genetic growth profiling, strain panel (AID 1159580);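 note: tested at 20 µM; growth read once vehicle control cultures reached saturation at 30 °C; 1 = growth at the plate median or of vehicle wells; lower values mean less growth of the strain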
Conditions: growth OD

Measured: normalized growth

NCCc1ccc(O)c(O)c1
inactive: S. cerevisiae deletion strains, locus YJL187C, strain SWE1 (second series), active compounds read low 0.965 | S. cerevisiae deletion strains, locus YJR043C, strain POL32, active compounds read low 1.03 | S. cerevisiae deletion strains, locus YJR066W, strain TOR1, active compounds read low 0.958 and 0.96 | S. cerevisiae deletion strains, locus YJR075W, strain HOC1, active compounds read low 0.98 and 0.981 | S. cerevisiae deletion strains, locus YKL009W, strain mrt4, active compounds read low 0.964 | S. cerevisiae deletion strains, locus YKL068W, active compounds read low 0.981 | S. cerevisiae deletion strains, locus YKL085W, strain MDH1 (second series), active compounds read low 0.994 | S. cerevisiae deletion strains, locus YKL085W, strain MDH1, active compounds read low 0.994 | S. cerevisiae deletion strains, locus YKL160W, strain elf1, active compounds read low 1 | S. cerevisiae deletion strains, locus YKR001C, strain vps1, active compounds read low 0.995 | S. cerevisiae deletion strains, locus YKR026C, strain gcn3, active compounds read low 1 | S. cerevisiae deletion strains, locus YKR091W, strain srl3, active compounds read low 1.01 | S. cerevisiae deletion strains, locus YLL001W, strain dnm1, active compounds read low 0.983 | S. cerevisiae deletion strains, locus YLL026W, active compounds read low 1 | S. cerevisiae deletion strains, locus YLL041C, strain sdh2, active compounds read low 0.991 | S. cerevisiae deletion strains, locus YLR027C, strain aat2, active compounds read low 1.01 | S. cerevisiae deletion strains, locus YLR039C, strain RIC1, active compounds read low 0.99 | S. cerevisiae deletion strains, locus YLR058C, strain SHM2, active compounds read low 0.985 | S. cerevisiae deletion strains, locus YLR102C, strain apc9, active compounds read low 0.992 | S. cerevisiae deletion strains, locus YLR113W, strain HOG1, active compounds read low 1.07 and 1.04 | S. cerevisiae deletion strains, locus YLR221C, strain rsa3, active compounds read low 0.982 | S. cerevisiae deletion strains, locus YLR258W, strain gsy2, active compounds read low 1 | S. cerevisiae deletion strains, locus YLR262C, strain YPT6 (second series), active compounds read low 0.998 | S. cerevisiae deletion strains, locus YLR262C, strain YPT6, active compounds read low 0.969 | S. cerevisiae deletion strains, locus YLR268W, strain sec22, active compounds read low 1.01 | S. cerevisiae deletion strains, locus YLR320W, strain mms22, active compounds read low 1 | S. cerevisiae deletion strains, locus YLR330W, strain CHS5, active compounds read low 0.998 | S. cerevisiae deletion strains, locus YLR342W, strain FKS1 (second series), active compounds read low 0.981 | S. cerevisiae deletion strains, locus YLR342W, strain FKS1, active compounds read low 0.999 | S. cerevisiae deletion strains, locus YLR357W, strain rsc2, active compounds read low 0.985 | S. cerevisiae deletion strains, locus YLR370C, strain arc18, active compounds read low 1.01 | S. cerevisiae deletion strains, locus YLR371W, strain rom2, active compounds read low 0.992 | S. cerevisiae deletion strains, locus YLR384C, strain iki3, active compounds read low 0.99 | S. cerevisiae deletion strains, locus YLR418C, strain cdc73, active compounds read low 0.999 | S. cerevisiae deletion strains, locus YML016C, strain PPZ1, active compounds read low 0.991 | S. cerevisiae deletion strains, locus YML032C, strain rad52, active compounds read low 1.01 | S. cerevisiae deletion strains, locus YML120C, strain ndi1, active compounds read low 1.01 | S. cerevisiae deletion strains, locus YML124C, strain tub3, active compounds read low 1 | S. cerevisiae deletion strains, locus YMR058W, strain fet3, active compounds read low 1.02 | S. cerevisiae deletion strains, locus YMR078C, strain ctf18, active compounds read low 0.991 | S. cerevisiae deletion strains, locus YMR125W, strain sto1, active compounds read low 1.01 | S. cerevisiae deletion strains, locus YMR129W, active compounds read low 1.01 | S. cerevisiae deletion strains, locus YMR205C, strain PFK2, active compounds read low 1.03 | S. cerevisiae deletion strains, locus YMR223W, strain ubp8, active compounds read low 0.972 | S. cerevisiae deletion strains, locus YMR231W, strain pep5, active compounds read low 1.01 | S. cerevisiae deletion strains, locus YMR307W, strain GAS1, active compounds read low 1.03 | S. cerevisiae deletion strains, locus YNL067W, strain RPL9B, active compounds read low 0.968 | S. cerevisiae deletion strains, locus YNL071W, strain lat1, active compounds read low 1 | S. cerevisiae deletion strains, locus YNL153C, strain GIM3, active compounds read low 0.973 and 0.99 | S. cerevisiae deletion strains, locus YNL175C, strain NOP13, active compounds read low 1 | S. cerevisiae deletion strains, locus YNL183C, strain NPR1, active compounds read low 1 and 0.946 | S. cerevisiae deletion strains, locus YNL197C, strain WHI3, active compounds read low 0.993 | S. cerevisiae deletion strains, locus YNL209W, strain ssb2, active compounds read low 1 | S. cerevisiae deletion strains, locus YNL224C, strain SQS1, active compounds read low 1 | S. cerevisiae deletion strains, locus YNL233W, strain BNI4, active compounds read low 0.984 | S. cerevisiae deletion strains, locus YNL248C, strain rpa49, active compounds read low 0.985 | S. cerevisiae deletion strains, locus YNL250W, strain rad50, active compounds read low 1 | S. cerevisiae deletion strains, locus YNL271C, strain bni1, active compounds read low 0.991 | S. cerevisiae deletion strains, locus YNL298W, strain CLA4, active compounds read low 1 | S. cerevisiae deletion strains, locus YNL307C, strain MCK1, active compounds read low 1 | S. cerevisiae deletion strains, locus YNL322C, strain KRE1 (second series), active compounds read low 0.99 | S. cerevisiae deletion strains, locus YNR049C, strain mso1, active compounds read low 1.01 | S. cerevisiae deletion strains, locus YNR052C, strain pop2, active compounds read low 1.01 | S. cerevisiae deletion strains, locus YOL012C, strain htz1 0.769 | S. cerevisiae deletion strains, locus YOL147C, strain pex11, active compounds read low 0.998 | S. cerevisiae deletion strains, locus YOR001W, strain rrp6, active compounds read low 0.997 | S. cerevisiae deletion strains, locus YOR061W, strain CKA2, active compounds read low 0.993 | S. cerevisiae deletion strains, locus YOR069W, strain VPS5, active compounds read low 0.998 | S. cerevisiae deletion strains, locus YOR080W, strain dia2, active compounds read low 1.01 | S. cerevisiae deletion strains, locus YOR083W, strain WHI5 (second series), active compounds read low 0.984 | S. cerevisiae deletion strains, locus YOR083W, strain WHI5, active compounds read low 1.01 | S. cerevisiae deletion strains, locus YOR106W, strain vam3, active compounds read low 0.981 | S. cerevisiae deletion strains, locus YOR136W, strain idh2, active compounds read low 0.999 | S. cerevisiae deletion strains, locus YOR144C, strain elg1, active compounds read low 0.997 | S. cerevisiae deletion strains, locus YOR184W, strain ser1, active compounds read low 0.995 | S. cerevisiae deletion strains, locus YOR231W, strain MKK1, active compounds read low 1.07 and 1.04 | S. cerevisiae deletion strains, locus YOR265W, strain rbl2, active compounds read low 1.01 | S. cerevisiae deletion strains, locus YOR270C, strain vph1, active compounds read low 1.06 | S. cerevisiae deletion strains, locus YOR290C, strain snf2, active compounds read low 1.01 | S. cerevisiae deletion strains, locus YOR316C, strain cot1, active compounds read low 0.993 | S. cerevisiae deletion strains, locus YPL051W, strain arl3, active compounds read low 0.974 | S. cerevisiae deletion strains, locus YPL055C, strain LGE1, active compounds read low 0.974 | S. cerevisiae deletion strains, locus YPL078C, strain atp4, active compounds read low 1.02 | S. cerevisiae deletion strains, locus YPL106C, strain sse1, active compounds read low 0.968 | S. cerevisiae deletion strains, locus YPL240C, strain hsp82, active compounds read low 1.01 | S. cerevisiae deletion strains, locus YPL256C, strain CLN2, active compounds read low 1.03 and 1.04 | S. cerevisiae deletion strains, locus YPR119W, strain clb2, active compounds read low 0.995 | S. cerevisiae deletion strains, locus YPR141C, strain kar3, active compounds read low 0.969 | S. cerevisiae deletion strains, locus YPR163C, strain tif3, active compounds read low 0.997 | S. cerevisiae deletion strains, locus YPR167C, strain met16, active compounds read low 0.999 | S. cerevisiae deletion strains, strain wtn01, active compounds read low 0.994 | S. cerevisiae strains, strain wild type, active compounds read low 0.993
